# PubChem BioAssay
# A number with no mark means an inactive call. This is one part of the list. Activity calls are given as the source filed them. Unless noted, no stated cut-off is given here; in the data, active means inhibition above about 44%; inactive means the rest.
# Assays:
# [1] = StAR promoter reporter inhibitors, counter-screen for LRH-1 inverse agonist project, cell-based, luminescence, high throughput (AID 651611; in the data active means inhibition above about 28%); conditions: StAR promoter luciferase reporter counterscreen, at 3.6 µM, hits give high values
# [2] = molecular target: Nuclear receptor subfamily 5 group A member 2 (Homo sapiens) (UniProt O00482); test: LRH-1 (NR5A2) inverse agonists, retest, confirmation, cell-based, luminescence (AID 651613; in the data active means inhibition above about 42%;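 further: HEK293T cells co-transfected with LRH-1 and StAR promoter luciferase reporter; 0% = vehicle wells and 100% = parental cells lacking receptor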); conditions: cell-based LRH-1 luciferase reporter, inverse agonism; at 3.6 µM; hits give high values
# [3] = molecular target: Steroidogenic factor 1 (Homo sapiens) (UniProt Q13285); test: SF1 (NR5A1) inverse agonists, counter-screen for LRH-1 inverse agonist project, cell-based, luminescence, high throughput (AID 651614); conditions: cell-based SF1 luciferase reporter, at 3.6 µM, hits give high values;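 further: cells cotransfected with StAR promoter reporter and SF1 expression vector; 0% = vehicle on cells with receptor and 100% = vehicle on cells lacking receptor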
# [4] = VP16 transactivation reporter inhibitors, counter-screen for LRH-1 inverse agonist project, cell-based, luminescence, high throughput (AID 651615; in the data active means inhibition above about 33%); conditions: Gal4-VP16 luciferase reporter cells, at 3.6 µM, hits give high values
# [5] = molecular target: Nuclear receptor coactivator 1 (Homo sapiens) (UniProt Q15788); test: SRC1 coactivator transcriptional activity inhibitors, confirmation, cell-based, luminescence, quadruplicate (AID 588820;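 active means mean inhibition above 46.68%, the untreated control wells mean plus 3 SD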;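 further: 0% = DMSO wells and 100% = gossypol 36 µM treated wells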); conditions: HEK293 GAL4-SRC1 luciferase reporter, at 3.6 µM, hits give high values
# [6] = VP16 transactivation inhibitors, counter-screen for SRC1 inhibitor project, cell-based, luminescence, high throughput (AID 588824; in the data active means inhibition above about 25%); conditions: cell-based VP16 transactivation luciferase luminescence; at 3.6 µM; hits give high values
# [7] = tested on: transactivating tegument protein VP16 (Human herpesvirus 1); test: VP16 transactivation reporter inhibitors, counter-screen for SRC2 inhibitor project, cell-based, luminescence, single concentration (AID 652007; in the data active means inhibition above about 36%); conditions: cell-based VP16 transactivation luciferase reporter, at 8.9 µM, hits give high values
# [8] = molecular target: Nuclear receptor coactivator 2 (Homo sapiens) (UniProt Q15596); test: SRC2 coactivator transcriptional activity inhibitors, confirmation, cell-based, luminescence, HEK293, triplicate (AID 652008;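 active means mean inhibition above 46.5%, the solvent-only control mean plus 3 SD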;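 further: 0% = DMSO-treated cells and 100% = Gossypol at 36 µM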); conditions: HEK293 GAL4-SRC2 luciferase reporter, at 8.9 µM, hits give high values
# [9] = molecular target: Photoreceptor-specific nuclear receptor (Homo sapiens) (UniProt Q9Y5X4); test: NR2E3 agonist confirmation in cells, cell-based, luminescence, CHO-S two-hybrid (AID 624378;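 active means average inhibition above a cutoff equal to the mean inhibition of all tested compounds plus one SD, cut at about 70% in these data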;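 further: 0% = DMSO in NR2E3 cells and 100% = DMSO in cells lacking NR2E3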); conditions: CHO-S mammalian two-hybrid NR2E3-NCOR, luciferase luminescence; at 3.98 µM; hits give high values
# [10] = GAL4-VP16 reporter modulators, confirmation, counter-screen for NR2E3 agonist project, cell-based, luminescence, CHO-S, high throughput (AID 624379;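 active means mean inhibition above a cutoff equal to the average over all tested compounds plus one standard deviation, cut at about 70% in these data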;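 further: luciferase from a UAS reporter driven by GAL4-VP16 transactivation; 0% = DMSO with VP16-transfected cells and 100% = DMSO with cells lacking VP16; higher means less reporter light so more repression of VP16 activity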); conditions: CHO-S GAL4-VP16 luciferase reporter, at 3.98 µM, hits give high values
# Sequence of Nuclear receptor coactivator 1 (Homo sapiens) (Q15788 whole entry, looked up, the tested form may be a part): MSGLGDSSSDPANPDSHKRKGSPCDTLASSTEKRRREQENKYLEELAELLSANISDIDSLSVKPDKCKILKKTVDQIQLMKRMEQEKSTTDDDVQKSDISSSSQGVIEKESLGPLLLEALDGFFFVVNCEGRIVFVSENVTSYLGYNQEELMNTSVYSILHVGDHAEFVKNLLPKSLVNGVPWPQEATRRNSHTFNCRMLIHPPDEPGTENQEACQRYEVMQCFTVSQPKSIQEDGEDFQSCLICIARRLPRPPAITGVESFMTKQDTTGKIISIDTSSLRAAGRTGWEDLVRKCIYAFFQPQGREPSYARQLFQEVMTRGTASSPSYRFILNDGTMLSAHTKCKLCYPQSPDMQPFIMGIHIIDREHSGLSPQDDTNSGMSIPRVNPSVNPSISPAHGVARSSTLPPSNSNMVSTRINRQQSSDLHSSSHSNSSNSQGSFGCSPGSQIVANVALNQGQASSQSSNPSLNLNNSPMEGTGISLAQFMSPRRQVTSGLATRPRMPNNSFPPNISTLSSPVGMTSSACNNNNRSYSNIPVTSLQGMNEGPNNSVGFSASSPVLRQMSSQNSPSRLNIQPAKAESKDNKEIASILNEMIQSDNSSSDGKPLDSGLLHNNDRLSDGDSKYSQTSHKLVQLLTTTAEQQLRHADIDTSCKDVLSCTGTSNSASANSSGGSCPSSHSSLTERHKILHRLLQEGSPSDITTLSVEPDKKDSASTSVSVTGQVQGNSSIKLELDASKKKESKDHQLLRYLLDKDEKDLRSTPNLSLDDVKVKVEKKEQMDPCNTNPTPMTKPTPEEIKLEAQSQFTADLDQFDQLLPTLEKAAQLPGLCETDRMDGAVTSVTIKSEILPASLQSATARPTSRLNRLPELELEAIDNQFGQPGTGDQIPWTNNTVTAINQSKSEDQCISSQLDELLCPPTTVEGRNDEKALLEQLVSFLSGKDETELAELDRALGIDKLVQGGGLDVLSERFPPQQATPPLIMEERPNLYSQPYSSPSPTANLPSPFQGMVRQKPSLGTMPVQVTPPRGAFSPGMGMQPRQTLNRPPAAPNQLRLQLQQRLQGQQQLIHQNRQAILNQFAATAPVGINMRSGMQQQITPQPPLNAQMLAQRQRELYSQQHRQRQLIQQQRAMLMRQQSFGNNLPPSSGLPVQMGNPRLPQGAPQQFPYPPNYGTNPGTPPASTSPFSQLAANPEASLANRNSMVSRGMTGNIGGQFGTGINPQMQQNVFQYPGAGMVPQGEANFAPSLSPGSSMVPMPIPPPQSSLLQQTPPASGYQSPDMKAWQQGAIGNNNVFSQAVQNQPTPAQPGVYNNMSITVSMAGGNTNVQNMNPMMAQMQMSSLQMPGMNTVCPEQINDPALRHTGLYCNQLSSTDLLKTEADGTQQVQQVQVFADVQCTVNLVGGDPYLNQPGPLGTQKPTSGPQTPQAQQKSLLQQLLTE
# Sequence of Nuclear receptor subfamily 5 group A member 2 (Homo sapiens) (O00482 whole entry, looked up): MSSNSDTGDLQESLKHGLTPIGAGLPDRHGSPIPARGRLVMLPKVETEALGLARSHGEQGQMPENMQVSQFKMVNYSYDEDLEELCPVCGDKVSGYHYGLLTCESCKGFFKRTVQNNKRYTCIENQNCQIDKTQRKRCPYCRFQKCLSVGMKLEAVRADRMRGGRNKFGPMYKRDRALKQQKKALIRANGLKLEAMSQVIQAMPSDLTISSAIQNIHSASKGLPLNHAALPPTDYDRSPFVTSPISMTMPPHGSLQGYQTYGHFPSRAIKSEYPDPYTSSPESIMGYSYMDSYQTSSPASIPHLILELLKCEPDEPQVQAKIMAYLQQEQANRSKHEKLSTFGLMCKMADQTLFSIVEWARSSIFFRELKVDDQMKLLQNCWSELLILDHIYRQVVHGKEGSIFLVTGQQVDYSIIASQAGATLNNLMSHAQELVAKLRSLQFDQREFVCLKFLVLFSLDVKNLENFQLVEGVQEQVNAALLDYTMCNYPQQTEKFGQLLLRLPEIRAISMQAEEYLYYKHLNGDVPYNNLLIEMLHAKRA
# Sequence of Steroidogenic factor 1 (Homo sapiens) (Q13285 whole entry, looked up, the tested form may be a part): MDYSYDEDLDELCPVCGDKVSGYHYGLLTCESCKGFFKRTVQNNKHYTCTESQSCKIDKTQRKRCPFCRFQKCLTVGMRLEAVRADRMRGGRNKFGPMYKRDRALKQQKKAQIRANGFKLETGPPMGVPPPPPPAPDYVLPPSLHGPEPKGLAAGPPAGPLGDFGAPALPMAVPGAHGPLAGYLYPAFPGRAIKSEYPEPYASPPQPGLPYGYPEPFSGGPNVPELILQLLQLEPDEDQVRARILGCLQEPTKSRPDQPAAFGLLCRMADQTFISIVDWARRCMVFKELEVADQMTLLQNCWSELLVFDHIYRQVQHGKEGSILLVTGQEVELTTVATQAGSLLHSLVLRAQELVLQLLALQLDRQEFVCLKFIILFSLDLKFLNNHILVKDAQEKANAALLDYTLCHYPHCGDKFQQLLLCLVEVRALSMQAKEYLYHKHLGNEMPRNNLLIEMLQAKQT
# Sequence of Photoreceptor-specific nuclear receptor (Homo sapiens) (Q9Y5X4 whole entry, looked up, the tested form may be a part): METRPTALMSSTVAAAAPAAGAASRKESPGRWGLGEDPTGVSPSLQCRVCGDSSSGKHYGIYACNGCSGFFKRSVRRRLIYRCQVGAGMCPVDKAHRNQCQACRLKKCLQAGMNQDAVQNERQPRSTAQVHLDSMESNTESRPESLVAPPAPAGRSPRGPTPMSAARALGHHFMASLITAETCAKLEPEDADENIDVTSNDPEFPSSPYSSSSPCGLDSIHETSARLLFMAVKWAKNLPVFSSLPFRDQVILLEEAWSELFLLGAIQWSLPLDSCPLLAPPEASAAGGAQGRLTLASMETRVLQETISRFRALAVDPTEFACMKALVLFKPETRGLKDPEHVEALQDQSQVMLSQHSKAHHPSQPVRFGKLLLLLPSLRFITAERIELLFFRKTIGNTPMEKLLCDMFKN
# Sequence of Nuclear receptor coactivator 2 (Homo sapiens) (Q15596 whole entry, looked up, the tested form may be a part): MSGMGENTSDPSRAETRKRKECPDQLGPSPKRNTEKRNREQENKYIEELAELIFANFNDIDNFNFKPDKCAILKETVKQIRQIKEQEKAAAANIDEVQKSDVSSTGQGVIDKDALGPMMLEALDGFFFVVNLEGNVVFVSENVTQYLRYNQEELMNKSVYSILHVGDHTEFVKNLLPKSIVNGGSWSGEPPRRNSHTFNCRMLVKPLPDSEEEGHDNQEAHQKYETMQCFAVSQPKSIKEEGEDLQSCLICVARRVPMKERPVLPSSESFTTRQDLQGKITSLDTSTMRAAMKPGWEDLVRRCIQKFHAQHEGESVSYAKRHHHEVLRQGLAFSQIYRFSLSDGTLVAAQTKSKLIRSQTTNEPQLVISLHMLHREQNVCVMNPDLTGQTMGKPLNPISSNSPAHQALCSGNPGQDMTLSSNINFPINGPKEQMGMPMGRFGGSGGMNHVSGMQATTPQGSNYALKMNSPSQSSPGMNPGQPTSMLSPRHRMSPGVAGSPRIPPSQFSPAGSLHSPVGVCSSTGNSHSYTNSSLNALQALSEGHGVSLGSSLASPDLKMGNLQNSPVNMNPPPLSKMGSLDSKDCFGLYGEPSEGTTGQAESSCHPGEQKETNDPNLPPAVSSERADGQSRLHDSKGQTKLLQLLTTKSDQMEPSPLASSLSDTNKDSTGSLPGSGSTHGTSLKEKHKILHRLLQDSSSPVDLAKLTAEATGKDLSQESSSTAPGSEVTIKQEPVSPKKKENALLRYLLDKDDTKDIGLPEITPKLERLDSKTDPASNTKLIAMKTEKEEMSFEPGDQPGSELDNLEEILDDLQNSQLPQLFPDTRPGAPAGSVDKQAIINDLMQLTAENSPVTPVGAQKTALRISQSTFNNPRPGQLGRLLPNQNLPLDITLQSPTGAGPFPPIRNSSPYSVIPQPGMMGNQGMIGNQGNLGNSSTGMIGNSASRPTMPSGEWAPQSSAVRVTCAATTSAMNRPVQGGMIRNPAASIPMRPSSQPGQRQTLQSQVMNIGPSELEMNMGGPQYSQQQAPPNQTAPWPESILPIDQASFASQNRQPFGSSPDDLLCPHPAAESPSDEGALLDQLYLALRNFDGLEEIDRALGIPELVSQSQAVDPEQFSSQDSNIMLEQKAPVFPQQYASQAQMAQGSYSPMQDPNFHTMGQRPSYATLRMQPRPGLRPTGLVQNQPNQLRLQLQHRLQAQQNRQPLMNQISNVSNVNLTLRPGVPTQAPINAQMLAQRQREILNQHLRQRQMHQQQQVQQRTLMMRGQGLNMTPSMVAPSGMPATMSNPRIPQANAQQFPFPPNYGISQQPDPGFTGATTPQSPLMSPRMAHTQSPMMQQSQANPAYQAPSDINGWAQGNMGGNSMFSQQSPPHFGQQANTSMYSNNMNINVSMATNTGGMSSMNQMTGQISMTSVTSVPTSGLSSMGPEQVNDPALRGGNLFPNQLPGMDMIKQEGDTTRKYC
structure (smiles),measurement,setting,value
C=C1[C@@H](C)[C@H]2[C@H](Cc3ccccc3)NC(=O)[C@]23OC(=O)/C=C/[C@H](O)CCC[C@@H](C)C/C=C/[C@H]3[C@@H]1O,inhibition,[1],52.7% (active)
same,inhibition,[2],27.9%
same,inhibition,[3],44.3% (active)
same,inhibition,[4],27%
N#Cc1c(Br)n(C2OC(CO)C(O)C2O)c2ncnc(N)c12 (centres undefined),inhibition,[5],40.9%
same,inhibition,[6],29.9% (active)
same,inhibition,[1],61.8% (active)
same,inhibition,[2],77.3% (active)
same,inhibition,[3],63.2% (active)
same,inhibition,[4],48.6% (active)
same,inhibition,[7],-16.7%
same,inhibition,[8],54.4% (active)
COc1cc2c(cc1OC)[C@@H]1C(=O)c3ccc4c(c3O[C@@H]1CO2)C[C@H](C(C)C)O4,inhibition,[1],34.2% (active)
same,inhibition,[2],68.7% (active)
same,inhibition,[3],61.4% (active)
same,inhibition,[4],57.4% (active)
N#Cc1ccc(Cn2cc(C=O)c3ccccc32)cc1,inhibition,[1],4.87%
same,inhibition,[2],39.1%
same,inhibition,[3],42.4%
same,inhibition,[4],1.97%
COC(=O)COc1cc(C)cc2oc(=O)c3c(c12)CCCC3,inhibition,[1],3.14%
same,inhibition,[2],46.5% (active)
same,inhibition,[3],50.6% (active)
same,inhibition,[4],-11.3%
COc1cc2c(cc1OC)C1C(=O)c3ccc4c(c3OC1CO2)CC(C(C)C)O4 (centres undefined),inhibition,[5],-30.2%
same,inhibition,[6],41.4% (active)
same,inhibition,[1],40.3% (active)
same,inhibition,[2],71.2% (active)
same,inhibition,[3],73.1% (active)
same,inhibition,[4],65.5% (active)
CCOC(=O)[C@]12Cc3c(cc(OC)c(OC)c3OC)[C@H]1N(C1CCCCC1)C(=O)c1ccccc12,inhibition,[1],45.9% (active)
same,inhibition,[2],99.8% (active)
same,inhibition,[3],46.2% (active)
same,inhibition,[4],89.3% (active)
O=C(c1cn(Cc2ccccc2F)c2ncccc12)C(F)(F)F,inhibition,[5],-9.15%
same,inhibition,[6],-0.44%
N#CCCn1cc(C(=O)Nc2ccccc2Br)c(-c2ccc([N+](=O)[O-])cc2)n1,inhibition,[1],18.4%
same,inhibition,[2],61.5% (active)
same,inhibition,[3],51.6% (active)
same,inhibition,[4],1.09%
CN1C(=O)C(=Cc2ccc(N3CCCCCC3)cc2)C(=O)N(C)C1=O,inhibition,[1],9.79%
same,inhibition,[2],57% (active)
same,inhibition,[3],48.1% (active)
same,inhibition,[4],-4.85%
CCCCCCN=C(CC)c1c(O)n(CCCC)c(=O)[nH]c1=O,inhibition,[9],84.2% (active)
same,inhibition,[10],56.9%
N#Cc1ccc(NC(=S)N2Cc3ccccc3-n3nncc3C2)cc1,inhibition,[1],-5.3%
same,inhibition,[2],56.4% (active)
same,inhibition,[3],47.5% (active)
same,inhibition,[4],10.9%
COc1ccc(-n2nnnc2C(c2cccc3ccccc23)N2CCC3(CC2)C(=O)NCN3c2ccccc2)cc1 (centres undefined),inhibition,[5],-1.91%
same,inhibition,[6],5.57%
COc1ccc(-n2nnnc2C(c2cccc(OC)c2OC)N2CCC(n3c(=O)[nH]c4ccccc43)CC2)cc1 (centres undefined),inhibition,[5],-18.7%
same,inhibition,[6],3.33%
CCC(C)N1C(=O)/C(=C\c2ccc(N3CCCCCC3)cc2)C(=O)NC1=S (centres undefined),inhibition,[1],1.31%
same,inhibition,[2],58.9% (active)
same,inhibition,[3],40.2%
same,inhibition,[4],-2.53%
O=c1[nH]c2ccccc2n1C1CCN(C(c2cc3ccccc3o2)c2nnnn2-c2ccc3c(c2)OCCO3)CC1 (centres undefined),inhibition,[5],-27.1%
same,inhibition,[6],8.97%
Cc1cccc(C)c1-n1nnnc1C(c1cccs1)N1CCC2(CC1)C(=O)NCN2c1ccccc1 (centres undefined),inhibition,[5],22.3%
same,inhibition,[6],4.87%
CC(=O)c1cn(Cc2ccccc2C#N)c2ccccc12,inhibition,[1],28.8% (active)
same,inhibition,[2],57.2% (active)
same,inhibition,[3],55.8% (active)
same,inhibition,[4],55.5% (active)
CC(=O)c1cn(Cc2ccccc2F)c2ccccc12,inhibition,[5],-1.96%
same,inhibition,[6],35.7% (active)
COC(=O)C(C)Oc1cc(C)cc2oc(=O)c3c(c12)CCCC3 (centres undefined),inhibition,[1],14.4%
same,inhibition,[2],63.3% (active)
same,inhibition,[3],55.9% (active)
same,inhibition,[4],-29.8%
O=Cc1cn(Cc2cccc([N+](=O)[O-])c2)c2ccccc12,inhibition,[5],39.9%
same,inhibition,[6],30.7% (active)
same,inhibition,[1],65.6% (active)
same,inhibition,[2],74.4% (active)
same,inhibition,[3],80.3% (active)
same,inhibition,[4],14.4%
COc1cccc2c1C(=O)c1c(O)c3c(c(O)c1C2=O)CC(O)(C(C)=NO)CC3OC1CC(N)C(O)C(C)O1 (centres undefined),inhibition,[5],-12.8%
same,inhibition,[6],42.6% (active)
same,inhibition,[2],79.4% (active)
same,inhibition,[3],62.3% (active)
CC1=CC(O)C(O)C2(C)C1CC1OC(=O)CC3C(C)C(O)C(=O)C2C13CO (centres undefined),inhibition,[1],18.7%
same,inhibition,[2],43% (active)
same,inhibition,[3],45.9% (active)
same,inhibition,[4],-0.77%
CC(C)N(C(=O)CCl)c1ccccc1,inhibition,[1],19.8%
same,inhibition,[2],54.8% (active)
same,inhibition,[3],51.7% (active)
same,inhibition,[4],-6.55%
COc1ccccc1-n1c(/C=C/c2ccccn2)nc2ccccc2c1=O,inhibition,[1],16.9%
same,inhibition,[2],63.3% (active)
same,inhibition,[3],53.7% (active)
same,inhibition,[4],4.69%
